FUS yeast rescue: rescues growth of FUS-expressing yeast | AID 1347120 | hit rate 0.24% among 390,000 | S. cerevisiae FUS-expressing, growth rescue, OD600, 24 h | Potency, µM (top dose mostly 76.6 µM), most hits filed as activators;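 note: plate controls were DMSO vehicle for no effect and reference control for full effect; nearly all actives have a fitted effect of over 55% in size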
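Read-out: OD at 600 nm after 24hr at 30C, reporting rescue of FUS-induced yeast toxicity. Cells at OD 0.005 in galactose (2%) minimal medium; compounds tested in a dilution series; CP55940 titration from 92uM final as control.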
aSyn yeast inh: inhibitors of alpha-synuclein toxicity in yeast. Yeast expressing alpha-synuclein, growth rescue, BacTiter-Glo, 24 h. Potency, µM (highest dose often 46.1 µM), without a hit: at the highest dose growth rescue (activation), actives largely listed as activators. hit rate 0.14% among 370,000; note: % of control where 0% means no effect; nearly all actives have a fitted effect of over 65% in size
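Rescue of yeast growth: cells expressing toxic alpha-synuclein, induced in galactose at OD600 0.02, incubated with compound 24 h at 30 C. ATP luminescence quantified growth; inhibitors of toxicity appear as activators.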
TDP43 rescue: TDP-43 toxicity inhibition in yeast | AID 652104 | hit rate 1.8% among 410,000 | TDP-43 expressing yeast growth rescue, BacTiter-Glo, 24 h | Potency, µM (titrated, usually from 46.1 µM), without a hit: at the top dose growth rescue (activation), hits mostly activators; note: % of control where 0% means no effect; nearly all actives have a fitted effect of over 50% in size
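In this qHTS, compounds that restore growth of yeast expressing TDP-43 appear as activators. Cells (OD600=0.02, galactose medium, raffinose-pregrown) are incubated with compound 24 hr at 30 deg C and growth is quantified by BacTiter-Glo.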
Abeta yeast res: restores growth of yeast expressing A-beta42 peptide; Potency, µM (highest dose often 46.1 µM), hits mostly activators; yeast expressing A-beta42, growth rescue, OD600, 48 h; response scale: 0% DMSO, 100% iron-clioquinol control; AID 1347071; hit rate 0.063% among 410,000; note: nearly all actives have a fitted effect of over 55% in size
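Growth rescue measured by 600 nm absorbance after 48 h yeast culture at 30 C with compound. Values normalized between DMSO and an equimolar ferric chloride plus clioquinol control.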
The depositor's hits bear a star; i = inactive; u = inconclusive; x = no result given; [ ] = another dose, or the depositor's remark. The list is not random: actives were taken first. Their share in the collection is about 2.1%. Calls come from the whole dose curve; as a rule, active = well fitted curve in the direction sought with a large enough effect; inconclusive = small, poorly fitted or top-dose-only effect, or another doubt; inactive = no such curve, though single readings can be large; an effect the other way counts as inactive or inconclusive. Potency is the fitted concentration of half-maximal effect.

SMILES	FUS yeast rescue	aSyn yeast inh	TDP43 rescue	Abeta yeast res
c1ccc(-c2nc(-c3cnc4ccccc4n3)cs2)cc1	x	-18%	x	x
CCc1ccc(-c2c(C)sc(NC(C)=O)c2C(N)=O)cc1	i	1%	16µM*	i
COC(=O)[C@]12C[C@H](CC(=O)N3CCN(C(=O)c4ccco4)CC3)C(=O)N(Cc3ccc(Cl)cc3Cl)C1=C[C@H](C(C)(C)C)O[C@@H]2C	11µM*	x	x	x
O=[N+]([O-])c1cc(/C=N/N2CCOCC2)cs1	i	3%	u	i
COc1ccc(-c2nc3c(C#N)c[nH]n3c2NC2CCCC2)c(OC)c1	i	x	0%[9.22 µM]	i
CCOc1ccc(/C=C(\C#N)C(=O)c2c(C)[nH]c3ccccc23)cc1OC	i	-19%	20µM*	i
COc1cccc(C2c3[nH]c4ccccc4c3C[C@H]3C(=O)N(C4CC4)CC(=O)N23)c1 (stereo not given in full)	i	0%	21%	i
O=C(CC1(O)C(=O)N(Cc2ccccc2Cl)c2ccccc21)c1ccco1 (stereo not given)	i	2%	0%	i
CCN(C(=O)Cn1c(C(=O)OC)cc2oc3ccccc3c21)c1cccc(C)c1	i	x	4%	i
N#Cc1c2n(c3c(=O)n(Cc4ccc(Cl)cc4)cnc13)CCCCC2	i	13%	20µM*	i[9.22 µM]
O=C(O)c1ccccc1NC(=O)N1c2ccccc2Sc2ccccc21	i	x	20µM*	i
O=C(Cc1ccccc1)n1nc(-c2ccco2)nc1SCc1ccccc1	i	0%	11µM*	i
CCOc1ccccc1NC(=S)NC(=O)C1CCCCC1	i	-26%	20%	7.1µM*
CC(C)c1nnc(NC(=O)c2nc(S(=O)(=O)Cc3ccccc3)ncc2Cl)s1	i	13%	8.9µM*	i
COc1cc(/C=N/N2CCOCC2)ccc1OCc1ccc(Cl)cc1	i	-1%	11µM*	i
O=C(Cc1cnn(-c2ccccc2)c1)c1ccc(O)c(O)c1O	x	u	35µM*	u
COc1ccc(Oc2nc(C)nc3c2oc2ccccc23)cc1	i	10%	16µM*	i
COc1cc(NC(=O)c2ccnc(N)c2)cc(C(=O)Nc2cccc(C(F)(F)F)c2)c1	i	-1%	6%	i
CC(=O)N1N=C(c2ccc(Cl)cc2)CC1c1ccc([N+](=O)[O-])cc1 (stereo not given)	i	-1%	-5%	i
Cc1ccccc1CSCCNC(=O)CCSc1ccccc1	i	18%	16µM*	u
O=C(NCc1cccc(Cl)c1)c1cccc(C(F)(F)F)c1	i	0%	u	i
O=C(CN1CC[n+]2c(-c3cccs3)csc21)c1ccc(-c2ccccc2)cc1	i	-11%	3.5µM*	i
CC(=O)c1ccc(N2CCN(C(=O)CCCCn3c(=O)[nH]c4ccccc4c3=O)CC2)cc1	i	x	-5%[9.22 µM]	i
C=C(C)Cn1c(=O)c2c(nc3n2CCN3c2ccc(F)cc2)n(C)c1=O	i	x	15%	i
COC(=O)[C@]12C[C@H](CC(=O)NCc3ccc(OC)c(OC)c3)C(=O)N(Cc3cccc4ccccc34)C1=C[C@H](C1CCCC1)O[C@@H]2C	13µM*	x	x	x
SMILES	FUS yeast rescue	aSyn yeast inh	TDP43 rescue	Abeta yeast res
Cc1nnc2sc(-c3ccncc3)nn12	i	13%	8%	i
CCCOc1cccc(C(=O)N(Cc2ccccc2)C2CCS(=O)(=O)C2)c1 (stereo not given)	i	8%	-17%	i
COC(=O)c1cc2oc3ccccc3c2n1CC(=O)Nc1ccc(N(C)C)cc1	i	x	u	i
Cn1nc(-c2ccccc2F)c2cc(C(=O)Nc3ccc4c(c3)OCCO4)sc21	i	4%	16µM*	i
Cc1cc(I)ccc1Nc1nc(NCCN2CCOCC2)nc(N2CCOCC2)n1	x	16%	x	x
Cc1ccc(CN2CCN(/N=C\C(Br)=C\c3ccccc3)CC2)cc1	i	2%	13µM*	i
C=CCn1cccc(C(=O)Nc2ccc(Cl)cc2)c1=O	i	2%	10µM*	i
Cc1ccc(N2C(=O)c3ccc(N)cc3C2=O)cc1	i	2%	0%	i
